Structures are written as SMILES. A number with no mark means an inactive call. Calls of active or inactive are those of the source. Rule as the data show it, unless noted: active = inhibition above about 25%; inactive = the rest.

For orientation: inhibition means the relative decrease from the control value, in per cent.

Assay [1] addresses Nuclear receptor coactivator 3 (Homo sapiens) (UniProt Q9Y6Q9). Briefly: NCOA3 GAL4-fusion reporter inhibition – cell-based, luminescence, quadruplicate, confirmation (AID 588792;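 active = mean inhibition over 43.08%, the solvent-only control mean plus 3 SD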;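 also: 0% = DMSO treated cells and 100% = gossypol at 36 µM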). The following applies: HEK293 GAL4-SRC3 luciferase reporter, at 3.6 µM, active compounds read high. In general terms: Reporter assays use an easily measured gene product as a stand-in for the process of interest.

The subject of assay [2] is transactivating tegument protein VP16 (Human herpesvirus 1), Gal4-VP16 luciferase reporter. Briefly: repression of VP16-driven luciferase reporter – cell-based, luminescence, high throughput, counter-screen for SRC3 inhibitor project (AID 588794; in the data active = inhibition above about 30%). The following applies: mammalian cells, at 3.6 µM, active compounds read high.
For assay [3], the target named is Nuclear receptor coactivator 1 (Homo sapiens) (UniProt Q15788). As to the kind of experiment: NCOA1 GAL4-fusion reporter inhibition – cell-based, luminescence, quadruplicate, confirmation (AID 588820;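 active = mean inhibition above 46.68%, the untreated control wells mean plus 3 SD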;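 also: 0% = DMSO wells and 100% = gossypol 36 µM treated wells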). The following applies: HEK293 GAL4-SRC1 luciferase reporter, at 3.6 µM, active compounds read high.
Nuclear receptor coactivator 1 (Homo sapiens), sequence (Q15788 whole entry, looked up, the tested form may be a part): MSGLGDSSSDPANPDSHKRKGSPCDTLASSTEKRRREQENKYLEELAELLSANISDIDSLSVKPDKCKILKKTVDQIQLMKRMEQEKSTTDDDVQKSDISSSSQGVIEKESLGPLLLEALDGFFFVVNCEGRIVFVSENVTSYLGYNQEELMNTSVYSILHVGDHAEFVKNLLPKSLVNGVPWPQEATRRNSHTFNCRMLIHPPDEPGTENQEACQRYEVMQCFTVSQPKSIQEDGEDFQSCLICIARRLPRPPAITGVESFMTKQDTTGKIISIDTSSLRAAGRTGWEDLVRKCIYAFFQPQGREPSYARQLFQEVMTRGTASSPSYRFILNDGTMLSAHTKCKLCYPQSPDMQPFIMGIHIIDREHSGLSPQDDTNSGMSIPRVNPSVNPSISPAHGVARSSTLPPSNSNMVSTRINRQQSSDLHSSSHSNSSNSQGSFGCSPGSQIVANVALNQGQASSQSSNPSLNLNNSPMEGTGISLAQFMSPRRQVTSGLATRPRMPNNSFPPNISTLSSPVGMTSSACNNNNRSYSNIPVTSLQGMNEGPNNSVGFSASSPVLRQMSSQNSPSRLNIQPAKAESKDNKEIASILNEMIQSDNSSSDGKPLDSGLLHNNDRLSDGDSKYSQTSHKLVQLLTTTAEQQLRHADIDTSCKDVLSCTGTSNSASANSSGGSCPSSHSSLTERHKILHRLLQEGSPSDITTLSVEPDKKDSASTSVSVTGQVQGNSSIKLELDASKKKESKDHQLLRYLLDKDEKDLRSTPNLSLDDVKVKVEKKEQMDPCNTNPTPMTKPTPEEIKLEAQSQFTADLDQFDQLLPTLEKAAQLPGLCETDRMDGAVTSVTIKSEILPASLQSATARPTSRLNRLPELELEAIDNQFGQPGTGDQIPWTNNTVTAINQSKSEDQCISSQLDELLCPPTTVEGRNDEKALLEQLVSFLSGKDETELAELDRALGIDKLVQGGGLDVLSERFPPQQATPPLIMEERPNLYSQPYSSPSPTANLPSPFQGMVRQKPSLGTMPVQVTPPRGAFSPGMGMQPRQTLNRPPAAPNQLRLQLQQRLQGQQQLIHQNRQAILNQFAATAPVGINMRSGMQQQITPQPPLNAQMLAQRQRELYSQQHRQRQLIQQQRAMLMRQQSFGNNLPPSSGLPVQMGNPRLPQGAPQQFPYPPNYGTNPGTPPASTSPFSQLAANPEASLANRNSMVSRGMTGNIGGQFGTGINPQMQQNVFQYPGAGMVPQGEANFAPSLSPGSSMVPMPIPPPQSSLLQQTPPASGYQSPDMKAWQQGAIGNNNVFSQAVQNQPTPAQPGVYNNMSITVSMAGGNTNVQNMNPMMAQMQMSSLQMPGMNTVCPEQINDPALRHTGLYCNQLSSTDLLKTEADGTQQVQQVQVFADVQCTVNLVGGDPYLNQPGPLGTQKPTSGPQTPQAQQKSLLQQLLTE
A short description of assay [4]: repression of VP16-driven luciferase reporter – cell-based, luminescence, high throughput, counter-screen for SRC1 inhibitor project (AID 588824). As to conditions: cell-based VP16 transactivation luciferase luminescence; at 3.6 µM; active compounds read high.

Nuclear receptor coactivator 3 (Homo sapiens), sequence (Q9Y6Q9 whole entry, looked up, the tested form may be a part): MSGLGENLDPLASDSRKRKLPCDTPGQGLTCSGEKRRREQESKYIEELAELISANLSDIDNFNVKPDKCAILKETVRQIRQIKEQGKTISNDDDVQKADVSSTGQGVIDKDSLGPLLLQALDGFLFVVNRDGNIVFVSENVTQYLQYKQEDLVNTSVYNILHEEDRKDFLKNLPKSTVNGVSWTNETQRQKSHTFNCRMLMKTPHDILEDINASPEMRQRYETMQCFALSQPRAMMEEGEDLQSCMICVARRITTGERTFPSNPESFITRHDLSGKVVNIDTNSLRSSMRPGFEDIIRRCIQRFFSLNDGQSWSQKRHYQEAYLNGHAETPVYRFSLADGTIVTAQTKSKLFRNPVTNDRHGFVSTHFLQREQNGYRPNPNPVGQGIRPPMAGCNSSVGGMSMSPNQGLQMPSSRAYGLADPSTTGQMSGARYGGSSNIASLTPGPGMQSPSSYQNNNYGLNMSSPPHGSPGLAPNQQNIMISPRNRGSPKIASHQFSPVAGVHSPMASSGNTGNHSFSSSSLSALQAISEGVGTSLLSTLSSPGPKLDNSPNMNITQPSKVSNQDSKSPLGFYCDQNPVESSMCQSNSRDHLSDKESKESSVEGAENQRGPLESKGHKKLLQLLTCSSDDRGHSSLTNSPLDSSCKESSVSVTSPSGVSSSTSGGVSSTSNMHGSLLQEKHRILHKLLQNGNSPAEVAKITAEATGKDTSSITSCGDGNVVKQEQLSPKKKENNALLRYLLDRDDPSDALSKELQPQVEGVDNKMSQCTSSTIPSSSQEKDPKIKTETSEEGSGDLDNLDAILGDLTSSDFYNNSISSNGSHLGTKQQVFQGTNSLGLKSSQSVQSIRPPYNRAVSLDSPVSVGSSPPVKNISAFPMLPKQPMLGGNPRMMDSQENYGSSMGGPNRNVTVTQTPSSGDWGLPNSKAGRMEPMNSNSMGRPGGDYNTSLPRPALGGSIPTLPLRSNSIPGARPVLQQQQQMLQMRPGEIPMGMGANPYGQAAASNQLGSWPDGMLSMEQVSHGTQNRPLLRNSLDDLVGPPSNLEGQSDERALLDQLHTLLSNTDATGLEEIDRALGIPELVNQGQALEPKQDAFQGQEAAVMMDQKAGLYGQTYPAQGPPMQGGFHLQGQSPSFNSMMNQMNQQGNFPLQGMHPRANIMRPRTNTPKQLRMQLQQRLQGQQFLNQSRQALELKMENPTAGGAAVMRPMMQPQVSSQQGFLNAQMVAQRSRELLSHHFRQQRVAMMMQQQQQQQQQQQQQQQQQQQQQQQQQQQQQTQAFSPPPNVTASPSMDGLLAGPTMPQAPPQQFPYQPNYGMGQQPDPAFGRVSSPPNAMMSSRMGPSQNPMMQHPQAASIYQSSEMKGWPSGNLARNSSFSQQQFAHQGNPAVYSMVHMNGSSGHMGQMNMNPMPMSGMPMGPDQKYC

Regarding `C/C(=N\Nc1ccc2nncn2n1)c1ccccn1`, the inhibition was 70.3% (active) in assay [1], 65.5% (active) in assay [2], 62% (active) in assay [3] and 56.6% (active) in assay [4].
Take `OC1c2cc(Br)ccc2N=C2CCCN21` (stereo not drawn): the inhibition is 44.3% (active) in assay [1], 37.3% (active) in assay [2], 37% in assay [3] and 30.1% (active) in assay [4].
Taken in the same sequence, the figures for `CC(C)(C)c1cc[n+](C2=C([O-])c3ccccc3C(=O)/C2=N\S(=O)(=O)c2cccs2)cc1` were 9.53%, 9.97%, -0.27% and 7.69%.
As to `CC(C)n1cnc2c(NCc3ccccc3)cc(N[C@H](C)CO)cc21`, the inhibition was 16.4% in assay [1], 87.3% (active) in assay [2], 35.6% in assay [3] and 8.74% in assay [4].
Consider `Cc1ccc(NC(=O)c2cc3ccccc3oc2=O)cc1S(=O)(=O)N(C)C`, for which the inhibition is 82.9% (active) in assay [1], 78.5% (active) in assay [2], 67% (active) in assay [3] and 63.7% (active) in assay [4].
Turning to `c1nc2sc3c(c2c2nnnn12)CCCC3`, the inhibition is 28% in assay [1], 24.2% in assay [2], 36.8% in assay [3] and 9.37% in assay [4].
For the molecule `CC(=O)N(C)C1=C(N2CCOCC2)C(=O)c2ccccc2C1=O`, the inhibition was -0.07% in assay [1], 35.7% (active) in assay [2], 14.2% in assay [3] and 21.9% in assay [4].
Taken in the same sequence, the figures for `COc1ccc(-c2csc3ncnc(NCCCO)c23)cc1` were 66.3% (active), 46.3% (active), 50.2% (active) and 49.8% (active).
On the same counts, the results for `O=C(Nc1ccc(N2CCN(C(=O)c3ccc(Cl)cc3)CC2)cc1)c1ccc2c(c1)OCCO2` are 14.2%, 42% (active), 1.25% and 42.5% (active).
On the same counts, the results for `Nc1ccc(Cn2ccc3c4c(N)nc(N)nc4ccc32)cc1` are 66.1% (active), 32% (active), 67.7% (active) and 36.9% (active).
Take `O=C(N/N=C/c1ccc(O)cc1O)/C(=C/c1ccccc1)CCO`: the inhibition in assay [1] is 22.1%; in assay [2] it was 20.7%; in assay [3] it was 31.7%; in assay [4], 24%.
With `O=C(CCc1ccccc1)NC(c1cccs1)c1cc(Cl)c2cccnc2c1O` (stereo not drawn), the inhibition in assay [1] was 55.5% (active); in assay [2], 42% (active); in assay [3], 45%; in assay [4] it was 45.9% (active).
With `CN(Cc1c(C(=O)N/N=C/c2cccc(F)c2)nnn1-c1nonc1N)C1CCCCC1`, the inhibition was -12.4% in assay [1], 3.59% in assay [2], 6.95% in assay [3] and -3.15% in assay [4].
Regarding `CN1CC(=O)N2C(c3cccc([N+](=O)[O-])c3)c3[nH]c4ccccc4c3C[C@H]2C1=O` (stereo partly drawn), the inhibition was 36.1% in assay [1], 36.7% (active) in assay [2], 26.9% in assay [3] and 34.5% (active) in assay [4].
In the case of `CN([C@@H](Cc1ccc(OS(=O)(=O)c2cccc3cnccc23)cc1)C(=O)N1CCN(c2ccccc2)CC1)S(=O)(=O)c1cccc2cnccc12`, the inhibition in assay [1] is -2.66%; in assay [2], 30.3% (active); in assay [3] it was -4.42%; in assay [4], 31.2% (active).
Regarding `C=CCOc1ccccc1CNc1ccc2c(c1)OCCO2`, the inhibition was 25.2% in assay [1], 12.4% in assay [2], -17.1% in assay [3] and -30.1% in assay [4].
Turning to `Cc1ccccc1-c1cc(C(=O)Nc2sc(C(=O)OC(C)C)c(C)c2C#N)c2ccccc2n1`, the inhibition is 31.8% in assay [1], 50.9% (active) in assay [2], 37.2% in assay [3] and 40.9% (active) in assay [4].
Take `Cc1cc(C)c2nc3nc(C)c(C)cc3c(N)c2c1`: the inhibition is 13.7% in assay [1], 49.7% (active) in assay [2], 5.02% in assay [3] and 48% (active) in assay [4].
As to `CCN(CC)CCC(=O)Nc1cccc2c1C(=O)c1ccccc1C2=O`, the inhibition in assay [1] is -12.3%; in assay [2], 21.1%; in assay [3], 8.87%; in assay [4], 25.7% (active).
`CCOC(=O)c1c(C)c2c(=O)[nH]cnc2n1-c1ccccc1`: the inhibition was 51.5% (active) in assay [1], 36.8% (active) in assay [2], 59.9% (active) in assay [3] and 39.9% (active) in assay [4].
Taken in the same sequence, the figures for `Cc1cc(CNC(=O)c2cccc([N+](=O)[O-])c2C)c2ccccc2n1` were 13.9%, 41.2% (active), 16% and 35.8% (active).
On to `COc1cccc(-c2ccc3ncnc(NCc4cccnc4)c3c2)c1`, for which the inhibition in assay [1] is 45.5% (active); in assay [2] it was 31.6% (active); in assay [3], 24.8%; in assay [4], 36.2% (active).
Taken in the same sequence, the figures for `Nc1nc(CCl)nc(Nc2cccc3ccccc23)n1` were 42.7%, 15.4%, 16.1% and 18.8%.
On to `Cc1ccc(-c2n[nH]c(=S)n2/N=C/c2ccncc2)cc1`, for which the inhibition in assay [1] is 26%; in assay [2], 19.3%; in assay [3], 37.6%; in assay [4], 28.7% (active).
As for `c1cnc2ccc(-n3ccnc3)cc2c1`, the inhibition is 24.2% in assay [1], 23.8% in assay [2], 19.9% in assay [3] and 22.4% in assay [4].
Take `COc1ccc(NC(=O)CN(C)C(=O)C2(c3ccccc3)CCCC2)cc1`: the inhibition in assay [1] was 25.3%; in assay [2], 8.28%; in assay [3], 25.3%; in assay [4], 4.02%.
On to `Cc1cc(/C=C2\Cc3ccccc3C2=O)c(C)n1-c1ccccc1`, for which the inhibition was 53.5% (active) in assay [1], 18.6% in assay [2], 20.5% in assay [3] and -2.62% in assay [4].

The record behind these values is PubChem BioAssay.
